Here are results for six compounds from PubChem BioAssay.

Molecules are shown by their SMILES. Inconclusive results are not listed. Activity calls are given as the source filed them.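 How the source made its calls, unless noted: active means response below a set limit, under 55% cells CD8-positive and vesicle-bound, and CD8 cells' 90th-percentile brightness under 279; inactive means the rest.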

Test [1] can be described thus: yeast TOR pathway RPL19A-GFP modulators, primary screen, cell-based, S. cerevisiae, multiplex flow cytometry (AID 1862; in the data active means percent of DMSO control GFP below about 86%;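 further: lower values mimic rapamycin by blocking the RPL19A rise seen in DMSO cells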). To be noted: S. cerevisiae RPL19A-GFP strain, flow cytometry fluorescence, 3 h; at 10 µM; stronger effect = lower value. In general terms: In flow cytometry, cells or beads pass a laser one at a time.
Test [2] is described as follows: modulators of MEP2-GFP levels in yeast, primary screen, S. cerevisiae, multiplex flow cytometry (AID 1867;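 active means GFP response, as percent of the DMSO control, above the screen-wide mean plus 3 SD, about 139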;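 further: median GFP channel fluorescence of barcode-gated MEP2-GFP cells measured by flow cytometry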). To be noted: S. cerevisiae MEP2-GFP strain, 3 h, at 10 µM, stronger effect = higher value, 100% means same as DMSO wells.
Test [3] can be described thus: modulators of CIT2-GFP expression in yeast, primary screen, S. cerevisiae, GFP fusion, multiplex flow cytometry (AID 1870;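 active means percent response above a set limit, the screen-wide mean plus 3 SD, cut at about 130% in these data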;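 further: barcoded CIT2-GFP strain pooled with four other GFP strains with rapamycin as positive control; median GFP fluorescence per well over plate mean of DMSO wells so 100% = DMSO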). To be noted: 3 h, at 10 µM, stronger effect = higher value.
Test [4] in a line: modulators of LAP4-GFP expression in yeast, primary screen, S. cerevisiae, multiplex flow cytometry (AID 1873;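 active means GFP signal, as percent of the solvent control, above the screen mean plus 3 SD, about 149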). To be noted: 3 h, at 10 µM, stronger effect = higher value.
Test [5] can be described thus: modulators of AGP1-GFP expression in yeast TOR pathway, primary screen, cell-based, multiplex flow cytometry, S. cerevisiae (AID 1887;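 active means GFP signal above the screen-wide mean plus 3 SD, that is over about 124.5% of the solvent control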;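 further: AGP1-GFP fusion strain of S. cerevisiae within a five-strain barcoded multiplex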). To be noted: 3 h, at 10 µM, stronger effect = higher value.
Test [6] is described as follows: inhibitors of CD8+ T cell-vesicle binding, pilot screen, LFA-1/ICAM-1 modulator project, MLPCN validation set, flow cytometry (AID 2523).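 On vesicle binding response: mean PE anti-B7-1 fluorescence of CD8+ cells relative to row control; 100% = QL9-loaded vesicles with DMSO vehicle in the same plate row.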 Particulars: 2C mouse CD8+ T cells, at 7 µM, stronger effect = lower value; double positive events: measured here: CD8+/vesicle+ event percentage.
In test [7] the target is Integrin beta-1 (Homo sapiens) + Integrin alpha-4 (Homo sapiens) (UniProt P13612+P05556). As to the kind of experiment: inhibition of HUTS-21 binding to VLA-4, pilot screen, VLA-4 allosteric modulator project, U937 cells, HUTS-21 mAb, flow cytometry, validation set (AID 2674;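 active means inhibition above 50%, about 3 SD of the validation set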;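 further: antibody binding induced by the VLA-4 ligand LDV present at three times its Kd; 0% = LDV ligand with antibody and no compound and 100% = antibody without LDV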). To be noted: HUTS-21 LIBS mAb binding, at 6.7 µM, stronger effect = higher value, binding induced by LDV ligand.
Integrin beta-1 (Homo sapiens) + Integrin alpha-4 (Homo sapiens), sequence (P05556 whole entry, looked up): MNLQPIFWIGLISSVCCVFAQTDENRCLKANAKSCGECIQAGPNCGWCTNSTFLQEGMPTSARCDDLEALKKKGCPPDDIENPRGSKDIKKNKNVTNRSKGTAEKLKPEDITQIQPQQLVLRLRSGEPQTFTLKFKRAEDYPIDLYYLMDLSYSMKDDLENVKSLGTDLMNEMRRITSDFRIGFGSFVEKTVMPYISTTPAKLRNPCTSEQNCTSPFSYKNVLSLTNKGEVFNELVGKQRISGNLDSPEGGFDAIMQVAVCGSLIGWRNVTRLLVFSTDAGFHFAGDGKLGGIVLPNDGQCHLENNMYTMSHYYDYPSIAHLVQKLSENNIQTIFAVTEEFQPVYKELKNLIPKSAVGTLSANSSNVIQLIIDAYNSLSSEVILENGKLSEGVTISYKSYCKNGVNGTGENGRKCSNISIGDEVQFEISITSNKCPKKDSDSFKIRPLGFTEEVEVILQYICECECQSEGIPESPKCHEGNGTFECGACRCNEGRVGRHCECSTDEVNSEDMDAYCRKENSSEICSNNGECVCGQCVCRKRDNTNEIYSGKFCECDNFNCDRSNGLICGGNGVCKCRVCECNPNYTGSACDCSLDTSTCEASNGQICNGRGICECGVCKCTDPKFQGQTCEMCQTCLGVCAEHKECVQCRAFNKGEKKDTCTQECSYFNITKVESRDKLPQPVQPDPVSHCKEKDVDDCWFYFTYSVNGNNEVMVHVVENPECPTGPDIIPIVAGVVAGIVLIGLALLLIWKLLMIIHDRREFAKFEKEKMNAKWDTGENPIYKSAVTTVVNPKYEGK
Integrin beta-1 (Homo sapiens) + Integrin alpha-4 (Homo sapiens), sequence (P13612 whole entry, looked up): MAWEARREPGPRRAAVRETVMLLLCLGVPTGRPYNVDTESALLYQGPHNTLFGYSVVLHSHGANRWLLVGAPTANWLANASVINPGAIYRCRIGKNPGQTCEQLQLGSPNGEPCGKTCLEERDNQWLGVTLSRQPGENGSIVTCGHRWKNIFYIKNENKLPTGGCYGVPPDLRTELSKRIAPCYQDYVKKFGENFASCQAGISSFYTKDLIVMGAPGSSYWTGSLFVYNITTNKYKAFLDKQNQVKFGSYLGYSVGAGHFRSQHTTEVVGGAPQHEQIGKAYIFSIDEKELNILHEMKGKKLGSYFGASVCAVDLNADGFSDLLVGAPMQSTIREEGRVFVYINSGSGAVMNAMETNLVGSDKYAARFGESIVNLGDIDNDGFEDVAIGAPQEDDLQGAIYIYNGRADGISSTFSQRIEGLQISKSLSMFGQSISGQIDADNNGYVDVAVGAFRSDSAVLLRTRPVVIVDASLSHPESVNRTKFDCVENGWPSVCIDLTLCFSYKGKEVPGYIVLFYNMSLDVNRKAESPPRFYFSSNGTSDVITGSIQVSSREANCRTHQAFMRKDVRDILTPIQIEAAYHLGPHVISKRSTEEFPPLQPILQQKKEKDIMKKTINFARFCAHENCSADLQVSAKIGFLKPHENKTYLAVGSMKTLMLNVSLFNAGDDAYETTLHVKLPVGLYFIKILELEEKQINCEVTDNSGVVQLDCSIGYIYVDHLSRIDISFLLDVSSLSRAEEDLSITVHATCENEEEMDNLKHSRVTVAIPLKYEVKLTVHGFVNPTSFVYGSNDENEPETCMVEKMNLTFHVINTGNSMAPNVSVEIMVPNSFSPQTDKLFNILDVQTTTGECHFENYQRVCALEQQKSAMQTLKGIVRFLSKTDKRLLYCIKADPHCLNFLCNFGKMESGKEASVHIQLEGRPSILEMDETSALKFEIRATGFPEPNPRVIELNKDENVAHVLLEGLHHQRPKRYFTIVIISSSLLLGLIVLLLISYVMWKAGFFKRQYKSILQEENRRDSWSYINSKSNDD

The nature of test [8]: superoxide lowering in aged yeast cells, pilot screen, validation compound set (AID 2706;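 active means superoxide response below 65% of plate, a cut near 3 SD across the whole screen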;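 further: yeast exposed to compound for one week at 30 degrees C before staining; 100% = mean of all compound wells on the same plate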). Particulars: S. cerevisiae aging, superoxide DHE fluorescence; at 10 µM, stronger effect = lower value.
Test [9] addresses Beta-adrenergic receptor kinase 1 (Homo sapiens) (UniProt P25098). The test can be described thus: GRK2 binders displacing RNA aptamer, biochemical, validation, human GRK2, bead flow cytometry (AID 488806;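 active means aptamer binding inhibition above 30%, about 3 SD of noise from non-fluorescent compounds; inactive means inhibition at or below 30%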). To be noted: bead-bound GRK2, FAM-aptamer displacement, at 10 µM, stronger effect = higher value.
Test [10] addresses AP-2 complex subunit beta (Homo sapiens) (UniProt P63010). The test can be described thus: inhibitors of arrestin peptide binding to AP2, pilot screen, biochemical, validation set, GST-AP2 beads, flow cytometry (AID 504541;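 active means inhibition above 54%, about 3 SD of non-fluorescent compounds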;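 further: AP2 carries R879A mutation and is captured from E. coli lysate; bead-bound FITC arrestin peptide fluorescence measuring arrestin peptide binding to AP2; 0% = DMSO wells and 100% = excess unlabeled arrestin peptide control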). To be noted: FITC arrestin peptide, at 10 µM, stronger effect = higher value, AP2 beta2 appendage fragment, R879A mutant.
Test [11] is described as follows: yeast V-ATPase proton transport modulators, S. cerevisiae, pHLuorin, HTS validation (AID 504600; in the data active means response above about 15%;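 further: plate controls were DMSO for no effect and reference compound for full effect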). Particulars: S. cerevisiae pHLuorin cytosolic pH, at 10 µM, stronger effect = higher value.
Test [12] concerns anti-desmoglein-3 scFv antibody binding to human DSG3. The test can be described thus: inhibitors of anti-DSG3 scFv binding to DSG3, pilot screen, biochemical, validation compound set, bead-based, flow cytometry (AID 588368;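 active means binding below the plate cutoff, the plate median minus 3 SD, with a reading above zero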;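 further: signal is the median channel fluorescence of bead-bound GFP antibody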). To be noted: Protein G beads, DSG3-Fc, scFv-GFP binding, at 10 µM, stronger effect = lower value.
Test [13] is described as follows: inhibitors of fungal efflux pumps CDR1, CDR2, MDR1, pilot screen, validation compound set, multiplex, phenotypic (AID 588506;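 active means efflux inhibition above 0.42, the validation set average plus 4 SD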;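 further: Nile Red retained in cells so higher fluorescence means more efflux inhibition; 0 = negative control wells and 1 = enniatin B 25 µM full block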). To be noted: S. cerevisiae pump-expressing triplex, Nile Red efflux flow cytometry; at 10 µM; stronger effect = higher value; the pumps come from Candida albicans.
The target in test [14] is ATP-binding cassette sub-family B member 6 (Homo sapiens) (UniProt Q9NP58). The test can be described thus: ABCB6 transporter inhibitors, pilot screen, K562-ABCB6 cells, flow cytometry, validation set (AID 588550;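 active means inhibition above the screen-wide mean plus 3 SD, about 51%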;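 further: 0% = DMSO wells and 100% = benzethonium chloride 70 µM positive control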). To be noted: K562-ABCB6 porphyrin accumulation, 1 h, at 10 µM, stronger effect = higher value.
ATP-binding cassette sub-family B member 6 (Homo sapiens), sequence (Q9NP58 whole entry, looked up): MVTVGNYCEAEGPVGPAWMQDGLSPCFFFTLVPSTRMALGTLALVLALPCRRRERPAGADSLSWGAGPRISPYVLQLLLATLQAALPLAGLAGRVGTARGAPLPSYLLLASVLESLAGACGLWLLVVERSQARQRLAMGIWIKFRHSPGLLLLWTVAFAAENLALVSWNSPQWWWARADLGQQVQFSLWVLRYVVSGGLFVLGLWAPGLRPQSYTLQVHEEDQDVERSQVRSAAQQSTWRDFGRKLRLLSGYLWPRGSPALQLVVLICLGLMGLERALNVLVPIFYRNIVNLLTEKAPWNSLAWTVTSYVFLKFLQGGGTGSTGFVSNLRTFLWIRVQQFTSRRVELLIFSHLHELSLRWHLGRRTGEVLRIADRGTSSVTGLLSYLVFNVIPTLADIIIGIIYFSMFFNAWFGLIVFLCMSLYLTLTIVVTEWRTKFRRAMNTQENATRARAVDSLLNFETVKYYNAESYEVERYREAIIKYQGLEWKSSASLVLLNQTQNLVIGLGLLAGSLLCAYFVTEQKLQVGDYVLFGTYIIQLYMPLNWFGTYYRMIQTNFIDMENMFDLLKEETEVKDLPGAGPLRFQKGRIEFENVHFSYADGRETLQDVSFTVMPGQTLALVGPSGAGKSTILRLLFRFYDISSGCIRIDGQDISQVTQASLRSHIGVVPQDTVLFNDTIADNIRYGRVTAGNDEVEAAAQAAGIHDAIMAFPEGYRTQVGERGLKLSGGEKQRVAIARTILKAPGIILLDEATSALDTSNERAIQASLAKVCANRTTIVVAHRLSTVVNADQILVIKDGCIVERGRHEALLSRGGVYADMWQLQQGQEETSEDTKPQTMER
Test [15] is described as follows: promoters of myeloid differentiation in arrested cells, primary screen, cell-based, GFP/MAC1 double positive, flow cytometry, validation set (AID 588685;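 active means differentiation response of at least 50%, scaled between solvent and reference control, from cells with both markers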;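 further: compound exposure lasts four days before antibody staining and flow analysis; 0% = DMSO wells and 100% = 5 µM fulvestrant positive control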). To be noted: ER-HoxA9 marrow cells, stronger effect = higher value, normalized: vehicle 0, fulvestrant 100.
Test [16] has as its target Beta-2 adrenergic receptor (Homo sapiens) (UniProt P07550). The test can be described thus: beta2AR agonists driving receptor internalization, pilot screen, cell-based, FAP fluorogen, flow cytometry, validation set (AID 504459;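 active means percent response above 42, roughly 3 SD of non-fluorescent test compounds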;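 further: agonist-driven loss of surface beta2AR via internalization measured by FAP dye flow cytometry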). To be noted: Am2.2-beta2AR cells, FAP surface receptor flow cytometry; at 10 µM; stronger effect = higher value.

AP-2 complex subunit beta (Homo sapiens), sequence (P63010 whole entry, looked up, the tested form may be a part, one chain of several): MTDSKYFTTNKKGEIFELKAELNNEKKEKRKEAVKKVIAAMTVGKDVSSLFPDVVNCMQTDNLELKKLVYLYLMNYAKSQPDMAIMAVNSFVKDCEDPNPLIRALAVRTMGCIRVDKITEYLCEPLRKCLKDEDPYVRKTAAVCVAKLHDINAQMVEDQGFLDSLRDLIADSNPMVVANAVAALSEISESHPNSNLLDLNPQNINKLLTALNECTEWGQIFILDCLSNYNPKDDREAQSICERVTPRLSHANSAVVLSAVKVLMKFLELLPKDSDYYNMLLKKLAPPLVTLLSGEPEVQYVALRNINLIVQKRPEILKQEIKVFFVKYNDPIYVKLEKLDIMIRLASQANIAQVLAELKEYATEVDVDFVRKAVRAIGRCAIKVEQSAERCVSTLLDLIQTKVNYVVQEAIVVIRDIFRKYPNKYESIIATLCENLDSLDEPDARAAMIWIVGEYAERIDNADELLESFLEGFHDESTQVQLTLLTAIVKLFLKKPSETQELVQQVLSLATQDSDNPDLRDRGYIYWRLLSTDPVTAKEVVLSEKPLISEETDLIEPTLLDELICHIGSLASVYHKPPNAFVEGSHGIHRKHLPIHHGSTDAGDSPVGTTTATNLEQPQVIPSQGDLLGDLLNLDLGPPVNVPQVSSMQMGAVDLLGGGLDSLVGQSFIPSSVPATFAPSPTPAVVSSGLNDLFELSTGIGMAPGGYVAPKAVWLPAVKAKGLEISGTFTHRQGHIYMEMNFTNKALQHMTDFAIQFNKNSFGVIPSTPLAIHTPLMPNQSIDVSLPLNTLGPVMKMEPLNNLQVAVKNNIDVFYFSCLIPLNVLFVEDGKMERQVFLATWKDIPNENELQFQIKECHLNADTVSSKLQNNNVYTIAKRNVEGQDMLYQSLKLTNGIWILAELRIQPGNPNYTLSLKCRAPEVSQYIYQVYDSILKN
Beta-2 adrenergic receptor (Homo sapiens), sequence (P07550 whole entry, looked up): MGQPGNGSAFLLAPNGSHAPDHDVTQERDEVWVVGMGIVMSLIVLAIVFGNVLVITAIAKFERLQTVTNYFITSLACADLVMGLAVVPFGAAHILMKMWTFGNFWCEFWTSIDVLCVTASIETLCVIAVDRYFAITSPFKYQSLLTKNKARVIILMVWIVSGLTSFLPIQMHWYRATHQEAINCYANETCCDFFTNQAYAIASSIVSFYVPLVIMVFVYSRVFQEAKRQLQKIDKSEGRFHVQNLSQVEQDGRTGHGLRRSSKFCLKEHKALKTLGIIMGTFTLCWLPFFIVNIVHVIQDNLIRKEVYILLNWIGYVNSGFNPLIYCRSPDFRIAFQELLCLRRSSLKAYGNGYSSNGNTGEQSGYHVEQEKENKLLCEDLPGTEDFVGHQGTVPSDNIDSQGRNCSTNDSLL
Beta-adrenergic receptor kinase 1 (Homo sapiens), sequence (P25098 whole entry, looked up): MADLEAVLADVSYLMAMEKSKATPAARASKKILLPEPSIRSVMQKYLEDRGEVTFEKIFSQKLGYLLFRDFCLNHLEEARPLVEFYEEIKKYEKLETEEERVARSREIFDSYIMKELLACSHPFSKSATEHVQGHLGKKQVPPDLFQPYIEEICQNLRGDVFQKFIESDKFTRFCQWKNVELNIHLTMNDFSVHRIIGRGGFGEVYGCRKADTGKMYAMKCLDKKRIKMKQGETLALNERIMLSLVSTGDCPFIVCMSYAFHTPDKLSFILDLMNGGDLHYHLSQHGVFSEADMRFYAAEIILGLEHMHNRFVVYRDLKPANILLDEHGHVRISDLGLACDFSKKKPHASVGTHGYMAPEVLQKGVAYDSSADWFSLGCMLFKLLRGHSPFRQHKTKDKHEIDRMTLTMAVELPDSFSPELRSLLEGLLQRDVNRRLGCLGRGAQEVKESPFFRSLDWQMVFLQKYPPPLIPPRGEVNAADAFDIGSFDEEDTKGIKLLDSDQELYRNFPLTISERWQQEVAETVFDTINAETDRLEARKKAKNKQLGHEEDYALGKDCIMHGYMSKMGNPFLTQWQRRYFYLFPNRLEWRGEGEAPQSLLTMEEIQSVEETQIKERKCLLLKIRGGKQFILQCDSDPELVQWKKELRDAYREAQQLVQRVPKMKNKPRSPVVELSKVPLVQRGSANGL

As a reminder, the inhibition is the change of the read-out against control, counted positive when it falls. For the compound `CN(C)CCC(c1ccc(Br)cc1)c1ccccn1` (stereo not given), the percent of DMSO control GFP in test [1] is 103% (inactive). In addition, the GFP response vs DMSO in [2] is 101% (inactive); in test [4], 97.4% (inactive). For the same compound, the percent response of DMSO control in [3] is 94.9% (inactive). In addition, the GFP response, % of DMSO in test [5] is 100% (inactive). In test [6], the double positive events was 56.9%. In addition, the vesicle binding response in test [6] is 182% (inactive). For the same compound, the inhibition in test [7] was 36.1% (inactive); in [10], -4.8% (inactive); in test [14], 12% (inactive). Further, the superoxide response (% of plate) in [8] is 106% (inactive). Moreover, the aptamer binding inhibition in test [9] is 2% (inactive). Further, the response in test [11] is 2.41% (inactive). The binding (% of control) in test [12] is 103% (inactive). The efflux inhibition (fraction of control) in test [13] is 0.18 (inactive). In addition, the differentiation response in [15] is -1.82% (inactive).

`C[C@]12CC[C@@H]3c4cc(O)c(O)cc4CC[C@H]3[C@@H]1CC[C@@H]2O`: the percent of DMSO control GFP in test [1] was 98.8% (inactive). Also, the figures for the GFP response vs DMSO in [2] and in [4] were 98.3% (inactive) and 81.5% (inactive), respectively. The percent response of DMSO control in test [3] was 95.4% (inactive). For the same compound, in test [5], the GFP response, % of DMSO is 90% (inactive). In [6], the double positive events turned out to be 65.9%. For the same compound, the vesicle binding response in [6] was 236% (inactive). In addition, the inhibition in [7] is 16.1% (inactive); in test [10], 2.25% (inactive); in test [14], 5% (inactive). The aptamer binding inhibition in [9] is 3% (inactive). Also, the response in [16] was 0.11% (inactive); in test [11], -0.25% (inactive). For the same compound, in test [12], the binding (% of control) was 96.1% (inactive). Also, the efflux inhibition (fraction of control) in test [13] is 0.49 (active). Further, the differentiation response in [15] is 8.06% (inactive).

Take `CCC1(c2ccccc2)C(=O)NCNC1=O`: the percent of DMSO control GFP in test [1] is 102% (inactive). Besides, the results for the GFP response vs DMSO in test [2] and in test [4] were 94.1% (inactive) and 87.4% (inactive), respectively. Also, in test [3], the percent response of DMSO control is 95.4% (inactive). Besides, the GFP response, % of DMSO in [5] was 92.6% (inactive). This compound returned a double positive events in test [6] of 61.9%. Besides, the vesicle binding response in test [6] was 285% (inactive). Moreover, the results for the inhibition in test [7], in [10] and in test [14] were 5.77% (inactive), 13.7% (inactive) and -12% (inactive), respectively. The aptamer binding inhibition in test [9] is 2% (inactive). Also, the response in [16] was 7.83% (inactive); in [11] it was 1.33% (inactive). Further, the binding (% of control) in test [12] was 101% (inactive). Besides, the efflux inhibition (fraction of control) in test [13] is 0.77 (active). In addition, in test [15], the differentiation response is 13.9% (inactive).

Consider `CN1C(=O)C(O)(CC(=O)/C=C/C=C/c2ccccc2)c2ccccc21` (stereo not given), for which the percent of DMSO control GFP in test [1] was 104% (inactive). Moreover, the values for the GFP response vs DMSO in test [2] and in test [4] were 98.9% (inactive) and 94.3% (inactive), respectively. Moreover, the percent response of DMSO control in test [3] was 104% (inactive). Further, the GFP response, % of DMSO in test [5] was 98.1% (inactive). This compound also displayed a double positive events in test [6] of 54.8%. For the same compound, in test [6], the vesicle binding response is 153% (inactive). The inhibition is -0.24% (inactive) in test [7], -6.66% (inactive) in test [10] and 5% (inactive) in test [14]. The superoxide response (% of plate) in [8] is 102% (inactive). Moreover, the aptamer binding inhibition in test [9] was 2% (inactive). The response in test [11] was 0.35% (inactive). For the same compound, in [12], the binding (% of control) was 99% (inactive). Also, the efflux inhibition (fraction of control) in test [13] was 0.06 (inactive). Besides, the differentiation response in [15] is -18% (inactive).

`CNC[C@H](O)c1ccc(O)c(O)c1`: the percent of DMSO control GFP in test [1] was 107% (inactive). The results for the GFP response vs DMSO in test [2] and in test [4] were 95.9% (inactive) and 97.4% (inactive), respectively. Besides, the percent response of DMSO control in test [3] is 107% (inactive). Moreover, in test [5], the GFP response, % of DMSO was 103% (inactive). Further, the double positive events in test [6] was 43.9%. Besides, the vesicle binding response in test [6] is 162% (inactive). Besides, the inhibition in test [7] was -25.4% (inactive); in [10] it was 2.4% (inactive); in [14], 9% (inactive). Also, the superoxide response (% of plate) in test [8] is 108% (inactive). Also, in test [11], the response was 2.95% (inactive). Further, the binding (% of control) in [12] is 103% (inactive). Also, the efflux inhibition (fraction of control) in [13] was -0.24 (inactive). For the same compound, the differentiation response in test [15] is -8.27% (inactive).

As for `Cn1c(=O)[nH]c(=O)c2c1ncn2CCN1CCOCC1`, the percent of DMSO control GFP in [1] was 103% (inactive). Also, the values for the GFP response vs DMSO in test [2] and in [4] were 98.3% (inactive) and 82.2% (inactive), respectively. Further, the percent response of DMSO control in test [3] was 96.6% (inactive). In addition, in test [5], the GFP response, % of DMSO is 97.3% (inactive). The compound also displayed a double positive events in test [6] of 63.6%. The vesicle binding response in test [6] was 288% (inactive). Further, the inhibition in test [7] is -3.57% (inactive); in test [10], -3.3% (inactive); in test [14] it was 16% (inactive). The aptamer binding inhibition in test [9] was -4% (inactive). Further, the response in test [16] is -4.41% (inactive); in [11], 0.49% (inactive). The binding (% of control) in test [12] is 102% (inactive). Besides, the efflux inhibition (fraction of control) in test [13] was 0.08 (inactive). The differentiation response in test [15] was 62.8% (active).
